Source: PubChem BioAssay AID1063 (University of Pittsburgh Molecular Library Screening Center, 2008)
Out of some 200,000 compounds screened, about 18,000 (9%) were called active. This is one part of a sample in which actives are shown more often than they occur. A number with no mark means an inactive call. Cut-off read from the data, not from the text of the source: active = inhibition above about 50%; inactive = the rest.

Assay: antileishmanial activity against promastigotes – primary screen (AID 1063);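 note: promastigotes grown with compound for 44 hours at 28 °C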
Settings: Leishmania major promastigotes, resazurin fluorescence viability; at 10 µM; hits give high values

Row | SMILES | inhibition
1 | Cc1cc(C(=O)OC(C)C(=O)Nc2cccc(S(=O)(=O)N3CCOCC3)c2)c(C)o1 (configuration not stated) | 99.7% (active)
2 | O=C(Cc1c[nH]c2ccccc12)OCCOC(=O)Cc1c[nH]c2ccccc12 | 94.7% (active)
3 | O=C(CN1C(=O)C2C3C=CC(C3)C2C1=O)Nc1nc(-c2ccccn2)cs1 (configuration not stated) | 97.2% (active)
4 | COc1cccc(-c2ccc(C#N)c(SCC(=O)NCCc3ccc(Cl)cc3)n2)c1 | 50.9% (active)
5 | CCc1nccn1S(=O)(=O)c1cccc([N+](=O)[O-])c1 | 33.6%
6 | CCCCCN(C(=O)NC(=O)Nc1cccc(C)c1C)S(C)(=O)=O | -14.4%
7 | CCOC(=O)c1oc2c(CN3CCN(C)CC3)c(O)ccc2c(=O)c1-c1ccc(Br)cc1 | 23.6%
8 | COCCNC(=O)c1ccc(N2CCC3(CC2)OCCO3)c([N+](=O)[O-])c1 | 73.7% (active)
9 | CC(=O)Nc1ccc(OCC(O)CN2CCN(c3ccccc3Cl)CC2)cc1 (configuration not stated) | -1.4%
10 | CC1CCCN(C(C(=O)Nc2ccc(C(C)C)cc2)c2ccc3c(c2)OCO3)C1 (configuration not stated) | 26.3%
11 | CN1/C(=C\C=C2\N=C(c3ccc(F)cc3)OC2=O)C(C)(C)c2ccccc21 | 63.4% (active)
12 | COc1ccc(N2C(=O)CC(Sc3n[nH]c(-c4ccc(C)cc4)n3)C2=O)cc1 (configuration not stated) | -3.19%
13 | COc1ccc(C2=NO[C@@H]3C(=O)N(Cc4ccccc4)C(=O)[C@H]23)cc1OC | -2.75%
14 | CC(C)(C)CC(C)(C)NCC(O)COCCOc1ccc(Br)cc1 (configuration not stated) | 96.6% (active)
15 | CCC(CC)NC(=O)/C=C/c1cccc([N+](=O)[O-])c1 | 44.7%
16 | CN(Cc1cc2cc(F)ccc2[nH]1)Cc1nc(-c2cnccn2)no1 | -6.82%
17 | COC(=O)c1c(C(=O)OC)c(-c2cccc(C)c2)n2c1CS(=O)C2 (configuration not stated) | -12.1%
18 | CCOc1ccc(NC(=O)NNC(=O)c2ccc(Cl)cc2Cl)cc1 | -5.16%
19 | Cc1ccc(NC(=O)CSc2nc(CSc3ccc(C)cc3)cc(=O)[nH]2)cc1 | -2.59%
20 | CCCCNS(=O)(=O)c1ccc2nc(SCC(=O)Nc3cc(C)cc(C)c3)[nH]c2c1 | -3.48%
21 | CSCc1ccc(C(=O)Nc2cc(C)cc(C)c2)cc1 | -3.2%
22 | COc1cc(CN2CCNC(=O)C2CC(=O)NCCc2ncccc2C)cc(OC)c1 (configuration not stated) | -4.29%
23 | O=C(/C=C/c1ccc(F)cc1)NC(=S)NNC(=O)c1cccnc1 | 53.4% (active)
24 | CCN(CC)S(=O)(=O)c1cccc(-c2n[nH]c(=S)n2/N=C/c2ccc(C(=O)OC)cc2)c1 | 27.8%
25 | COc1ccc(/C=C(\C#N)C(=O)NCCCn2ccnc2)cc1 | 55.7% (active)

Row | SMILES | inhibition
26 | COc1cccc(NC(=O)c2nn(-c3ccc(OC)cc3OC)c(=O)c3ccccc23)c1 | -3.79%
27 | CCCn1c(NC(=O)C23CC4CC(CC(O)(C4)C2)C3)nc2ccccc21 | -1.31%
28 | O=C(Nc1ccccc1)Nc1nc2ccccc2s1 | -0.32%
29 | CCOC(=O)Nc1sc(C(=O)N(C)C)c(C)c1C(=O)OCC | 7.28%
30 | Cc1cccc(S(=O)(=O)CC(=O)Nc2nc(-c3ccccc3)cs2)c1 | 98.6% (active)
31 | c1ccc2cc(OCCN3CCCC3)ccc2c1 | 84.2% (active)
32 | COc1cc2c(C(=O)N3CCN(C)CC3)c(CSc3ccccc3)n(C)c2cc1Br | 50.6% (active)
33 | O=C(CSc1c2c(nc3ccc(Cl)cc13)CCCC2)NCc1ccco1 | 39.9%
34 | Cc1cc(NS(=O)(=O)c2ccc(NC(=S)NC(=O)c3ccc(F)cc3Cl)cc2)no1 | 48.3%
35 | Cc1cc(SCC(=O)c2ccccc2)nc(SCC(=O)c2ccccc2)n1 | -2.75%
36 | Cc1ccnc2nc(C(=O)Nc3nnc(-c4ccccc4)o3)nn12 | -14.4%
37 | O=C(Nc1cccc(O)c1)c1ccc(C(=O)c2ccccc2)o1 | 26.7%
38 | CCCOCC(O)CC(CC)C(=O)NNC(=S)Nc1ccccc1 (configuration not stated) | -2.02%
39 | Cc1ccccc1NC(=O)c1nn(-c2ccc(F)c(F)c2)ccc1=O | -0.26%
40 | Cn1cnnc1SCC(=O)NNC(=O)COc1ccc(Br)cc1 | -4.37%
41 | O=C(CC1C(=O)NCCN1Cc1ccc(-c2ccccc2)cc1)NCC1CCOCC1 (configuration not stated) | 2.89%
42 | C=C(C)C1CC=C(C)/C(=N/NC(=O)CCCNc2cccc(C)c2)C1 (configuration not stated) | -1.55%
43 | COc1cc(NC(=S)N2CCCC(C)C2)c(OC)cc1Cl (configuration not stated) | 6.09%
44 | CCOC(=O)c1c(C2CC2)csc1NC(=O)CSCc1c(C)noc1C | 100% (active)
45 | CCCn1c(N)c(C(=O)CSc2nc3ccccc3c(=O)n2-c2ccc(OC)cc2)c(=O)[nH]c1=O | -3.93%
46 | Cc1ccnc(SCCn2c(N(C)Cc3ccccc3)nc3c2c(=O)n(C)c(=O)n3C)n1 | 34.8%
47 | CCC1CCCCN1CCCNC(=O)c1cc2c(Cl)nc3ccccc3c2s1 (configuration not stated) | 100% (active)
48 | CC1=C(C(N)=O)C(c2sccc2C)n2nnnc2N1 (configuration not stated) | -2.53%
49 | Cc1cc(C)cc(C(=O)NC2C(=O)N3C(C(=O)O)=C(CSc4nnc(C)s4)CSC23)c1 (configuration not stated) | -0.22%
50 | CCCC1=Nc2cc(C(=O)NCc3ccco3)ccc2Sc2ccccc21 | 91.3% (active)

Row | SMILES | inhibition
51 | COc1ccc(NC(=O)C(C)SCc2ccccc2)cc1 (configuration not stated) | -8.12%
52 | Cc1ncoc1C(=O)NCCC(c1ccccc1)c1ccccc1 | 1.37%
53 | O=C(N/N=C/C=C/c1ccco1)c1cccs1 | -2.33%
54 | CC1CCC(C(C)C)C(=O)/C1=C\c1ccc(NC(=O)CCC(=O)O)cc1 (configuration not stated) | 4.09%
55 | O=C(O)c1cccc(NC(=O)c2cc(-c3cccc(Cl)c3)nc3ccccc23)c1 | -4.68%
56 | CC(=O)c1ccc(-c2nnc(CCC(=O)N(C)Cc3cnc4ccccn34)o2)s1 | -0.67%
57 | COc1ccc(CCNC(=O)c2cc3sccc3n2C)cc1OC | 7.15%
58 | Cn1c(=O)cc(OCC(=O)N2CCN(c3ccccc3F)CC2)c2ccccc21 | -1.08%
59 | c1ccc(-n2nnnc2-c2cccnc2)cc1 | -7.89%
60 | CN(CC(=O)NC1CCCC1)S(=O)(=O)c1cnc[nH]1 | -0.93%
61 | COc1ccccc1C(=O)C(O)c1ccccc1OC (configuration not stated) | 1.96%
62 | COc1ccc(OCC(=O)N2CCN(C(=O)COc3ccccc3)CC2)cc1 | -5.93%
63 | CCCCc1nc(NCCN)c(C#N)c2c1CSC(C)(C)C2 | 100% (active)
64 | COc1ccc(NC(=O)/C(Cl)=C(/Cl)S(=O)Cc2ccc(C)cc2)cn1 (configuration not stated) | 101% (active)
65 | COc1ccc(C(=O)CN(C(=O)c2ccc(Cl)cc2)N2C(=O)c3ccccc3C2=O)cc1 | -4.51%
66 | Cc1ccc(NC(=O)c2cc([N+](=O)[O-])ccc2Cl)c(O)c1 | 15.1%
67 | CCOC(=O)c1cc2c(=O)n3ccccc3nc2n(CC(C)C)c1=NC(=O)c1c(-c2c(F)cccc2Cl)noc1C | 98.8% (active)
68 | Cc1ccc(C(=O)COC(=O)CCCC(=O)NC2CCCCC2)cc1[N+](=O)[O-] | 33.2%
69 | COC(=O)C1=C(C)N(C)C(=S)NC1c1cc(OC)ccc1OC (configuration not stated) | 3.3%
70 | Cc1ccccc1Nc1nc(N)nc(CN2CCN(c3ccccn3)CC2)n1 | 0.34%
71 | O=C(Nc1ccc(N2CCOCC2)cc1)c1ccc(-c2ccccc2[N+](=O)[O-])o1 | 7.53%
72 | CN(C)S(=O)(=O)c1ccc(NC(=O)N2CCOCC2)cc1 | -2.72%
73 | Cc1ccccc1C(=O)OC1OC(=O)C(Cl)=C1Nc1ccccc1 (configuration not stated) | 2.63%
74 | Cc1ccc(S(=O)(=O)N(NC2=NS(=O)(=O)c3ccccc32)C(=O)c2ccccc2)cc1 | 53% (active)
75 | CCN(CC)S(=O)(=O)c1ccc(OC(C)C)c(N)c1 | -4.13%

Row | SMILES | inhibition
76 | O=C(Nc1ccc2c(c1)CCC2)c1cccc(S(=O)(=O)N2CCN(c3ccc(F)cc3)CC2)c1 | 24.5%
77 | CCN(CC)C(=O)N(CC)Cc1ccccc1 | 0.88%
78 | Nc1ccc(C(=O)NCc2ccccc2)cc1 | -6.94%
79 | COc1ccc(CCN=C2SCC(=O)N2Cc2ccccc2)cc1OC | 20.8%
80 | O=C(Cc1c(F)cccc1Cl)Nc1ccc(-n2cnnn2)cc1 | 1%
81 | S=C(NCC1COc2ccccc2O1)Nc1ccc(Br)cc1 (configuration not stated) | -3.43%
82 | CN1CCNC(=O)C1CC(=O)NCCC1=CCCCC1 (configuration not stated) | 4.58%
83 | O=C(CN1C(=O)/C(=C\c2ccccc2F)SC1=S)Nc1nc2ccccc2s1 | -3.34%
84 | Cc1[nH]c2ccccc2c1C(=O)CSCC(=O)O | 13.6%
85 | CC(C)(C)C(=O)/C(C#N)=C/c1ccc(O)cc1 | -4.15%
86 | O=C(CSc1ncnc2c1nnn2Cc1ccc(F)cc1)NC1CCCC1 | -6.62%
87 | CCCCCCCCC(=O)NCCOc1ccccc1 | -9.39%
88 | Cc1ccc(COc2ccc(/C=N/NC(=O)CN3CCCCC3)cc2)cc1 | 5.55%
89 | CC(=O)N1C(C)c2ccccc2C(C)(C)CC12CCCCC2 (configuration not stated) | 10.5%
90 | COc1ccc(NS(=O)(=O)c2ccc(NC(=S)NC(=O)CC(C)C)cc2)cc1 | 96.7% (active)
91 | O=C(Nc1ccc(Cl)cn1)c1ccc2c(c1)OCCO2 | -10.2%
92 | Cn1c(C(=O)NCCCN2CCN(c3cccc(Cl)c3)CC2)cc2c(=O)n(C)c3ccccc3c21 | 62.5% (active)
93 | O=Cc1ccc(Oc2cccc(C(F)(F)F)c2)nc1 | 6.6%
94 | COC(=O)C(C(=O)Nc1cccc(Cl)c1C)C1CCCC1 (configuration not stated) | -0.21%
95 | Cc1nc(-c2ccccc2)sc1C(=O)/C=C/c1ccccc1 | 48.9%
96 | CC(=O)Nc1ccc(Nc2c([N+](=O)[O-])cc(S(C)(=O)=O)cc2[N+](=O)[O-])cc1 | 10.8%
97 | Cc1nnc(SCC(=O)NCCOc2ccc(Cl)cc2)n1-c1ccccc1 | -1.38%
